# In PubChem BioAssay (EPA / NIEHS):
# The source made the active and inactive calls. How the source made its calls: active means hit-call score of the fitted dose curve at least 0.9, where 1 is the maximum; inactive means score below 0.9.
# Target: Hypoxia-inducible factor 1-alpha (Homo sapiens) (UniProt Q16665)
# Test: ATG_HIF1a_CIS: Attagene CIS-FACTORIAL HepG2 Assay for human Hypoxia Inducible Factor 1 (HIF1A) (AID 2282951)
# Conditions: HepG2 Attagene cis-factorial HIF1a reporter transcription; actives raise or lower the signal
# Method: ATG_CIS is a cell-based, multiplexed-readout assay that uses HepG2, a human liver cell line, with measurements taken at 24 hours after chemical dosing in a 24-well plate.ATG_HIF1a_CIS is one of 52 assay component(s) measured or calculated from the ATG_CIS assay. It is designed to make measurements of mRNA induction, a form of inducible reporter, as detected with fluorescence intensity signals by Reverse transcription polymerase chain reaction (RT-PCR) and Capillary electrophoresis technology.Data from the assay component ATG_HIF1a_CIS was analyzed into 1 assay endpoint. This assay endpoint, ATG_HIF1a_CIS, was analyzed with bidirectional fitting relative to DMSO as the negative control and baseline of activity. Using a type of inducible reporter, measures of mRNA for gain or loss-of-signal activity can be used to understand the reporter gene at the transcription factor-level as they relate to the gene HIF1A. Furthermore, this assay endpoint can be referred to as a primary readout, because this assay has produced multiple assay endpoints where this one serves a reporter gene function. To generalize the intended target to other relatable targets, this assay endpoint is annotated to the dna binding intended target family, where the subfamily is basic helix-loop-helix protein.
# Human liver HepG2 cells are transiently transfected with multiple reporter transcription units (MRTUs) in 6-well plates using FuGene 6 reagent (Roche; 3 ml FuGene/1 mg DNA). The MRTU constructs are regulated by a cis-regulating element (promoter). […] A major difference between the CIS and TRANS system is that in CIS activities of endogenous TFs are measured, whereas the TRANS assay evaluates changes in activities of exogenous, chimeric NR-Gal4 proteins. […] At the end of 24 hour incubation, total RNA was isolated using TriZol reagent (Invitrogen). The isolated RNA is then reverse-transcribed using oligo(dT) primer and Mo-MLV reverse transcriptase (Invitrogen) with DNAse I (Ambion) treatment for 30 min. The one-tenth of the produced cDNA was amplified by PCR using Taq DNA polymerase (Invitrogen) and two reporter sequence-specific primers. The PCR products were fluorescently labeled by primer extension with 6-arboxyfluorescein (6-FAM) 5'-labeled reporter sequence-specific primer (2 min at 95 C, 20 s at 68 C and 10 min at 72 C) and these products were digested with 5U of HpaI (New England Biolabs) for 2h at 37 C. The fragments were purified using Qiaquick PCR columns (Qiagen), analyzed on an ABI 3130xL genetic analyzer (Applied Biosystems) with peak positions identified by using a set of X-rhodamine (ROX)-labeled MapMarker1000 molecular weight standards (BioVentures). The raw capillary electrophoresis data was processed using Attagraph software (Attagene).
# Hypoxia-inducible factor 1-alpha (Homo sapiens), sequence (Q16665 whole entry, looked up): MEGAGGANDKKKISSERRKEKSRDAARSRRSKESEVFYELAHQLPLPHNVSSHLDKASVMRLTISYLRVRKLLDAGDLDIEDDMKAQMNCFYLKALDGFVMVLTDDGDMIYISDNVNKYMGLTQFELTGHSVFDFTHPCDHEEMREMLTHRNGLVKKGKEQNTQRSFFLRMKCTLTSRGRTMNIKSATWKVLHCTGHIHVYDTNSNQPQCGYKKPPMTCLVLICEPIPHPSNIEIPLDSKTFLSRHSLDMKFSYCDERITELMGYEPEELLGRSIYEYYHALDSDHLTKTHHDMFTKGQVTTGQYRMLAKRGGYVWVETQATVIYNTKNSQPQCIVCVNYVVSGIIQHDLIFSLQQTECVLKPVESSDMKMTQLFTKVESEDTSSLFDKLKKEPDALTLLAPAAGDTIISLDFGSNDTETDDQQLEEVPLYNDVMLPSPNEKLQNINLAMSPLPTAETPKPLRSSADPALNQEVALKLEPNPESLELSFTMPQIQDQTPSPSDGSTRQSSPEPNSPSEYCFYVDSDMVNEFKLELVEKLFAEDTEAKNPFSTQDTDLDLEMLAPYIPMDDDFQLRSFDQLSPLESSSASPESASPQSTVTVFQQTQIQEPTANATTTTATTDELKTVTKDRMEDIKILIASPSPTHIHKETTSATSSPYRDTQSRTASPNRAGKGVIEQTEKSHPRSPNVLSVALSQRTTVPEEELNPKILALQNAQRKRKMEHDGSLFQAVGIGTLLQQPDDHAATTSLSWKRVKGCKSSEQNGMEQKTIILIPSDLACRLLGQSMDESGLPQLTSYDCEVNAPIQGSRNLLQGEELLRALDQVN
SMILES,outcome,AC50
CN(C)C(=S)S,inactive,–
Nc1ccc(Br)cc1,inactive,–
CC(C)(c1ccc(O)c(-c2ccccc2)c1)c1ccc(O)c(-c2ccccc2)c1,inactive,–
C=C(C)[C@@H]1CC=C(C=O)CC1,inactive,–
O=c1[nH]c(=O)n(Cl)c(=O)n1Cl,inactive,–
Cc1cc(Cl)ccc1OC(C)C(=O)O (stereo not given),inactive,–
CCOP(=S)(OCC)OP(=S)(OCC)OCC,–,49.2 µM (active)
Cc1cc(Cl)ccc1OCCCC(=O)O,inactive,–
C=CC(=O)[O][Sn]([CH2]CCC)([CH2]CCC)[CH2]CCC,inactive,–
N#CCC#N,inactive,–
CCCCC(CC)C(=O)Cl (stereo not given),inactive,–
OC[P+](CO)(CO)CO,inactive,–
O=NN1CCOCC1,inactive,–
Cl[C@H]1OCCO[C@@H]1Cl,–,49.6 µM (active)
CCNc1nc(NCC)nc(SC)n1,inactive,–
CCCCCCCCCCCCN(C)C,inactive,–
ClCCCCl,inactive,–
O=C/C(Cl)=C(/Cl)C(=O)O,inactive,–
OCCCCO,inactive,–
CNC(=O)CSP(=O)(OC)OC,inactive,–

SMILES,outcome,AC50
Nc1c(Oc2ccccc2)cc(O)c2c1C(=O)c1ccccc1C2=O,inactive,–
CCN(N=O)C(N)=O,inactive,–
Cc1c([N+](=O)[O-])c(C)c([N+](=O)[O-])c(C(C)(C)C)c1[N+](=O)[O-],inactive,–
Oc1c(Cl)cc(Cl)cc1Cl,–,41.6 µM (active)
CC(C)(C#N)N=NC(C)(C)C#N,inactive,–
CCCCCCCCCCBr,inactive,–
CN(C)[C@@H]1C(=O)C(C(N)=O)=C(O)[C@@]2(O)C(=O)C3=C(O)c4c(O)ccc(Cl)c4[C@@](C)(O)[C@H]3C[C@@H]12,inactive,–
N#Cc1ccc(Cl)cc1,inactive,–
N#Cc1ccccc1Cl,inactive,–
O=S(=O)(c1ccc(Cl)cc1)c1cc(Cl)c(Cl)cc1Cl,inactive,–
O=S(=O)(C(Cl)(Cl)Cl)C(Cl)(Cl)Cl,inactive,–
OC(Cc1ccccc1Cl)(Cn1[nH]cnc1=S)C1(Cl)CC1 (stereo not given),inactive,–
CCCCS(=O)(=O)Cl,inactive,–
CCCSP(=S)(OCC)Oc1ccc(SC)cc1 (stereo not given),inactive,–
CC(C)=CC1C(C(=O)OCc2cccc(Oc3ccccc3)c2)C1(C)C (stereo not given),inactive,–
COCC(=O)N(c1c(C)cccc1C)[C@H](C)C(=O)OC,inactive,–
CC1(C)COP(Oc2ccccc2)OC1,inactive,–
C=C(C)C(=O)OCC(CC)CCCC (stereo not given),inactive,–
CNC(=O)O/N=C/C(C)(C)S(C)(=O)=O,inactive,–
CNC(=O)N(C)c1nc2ccccc2s1,inactive,–
